The text below walks through data of the supplement of paper PMC4237247.

The structures appear in SMILES notation. Structures can show the parent of a compound that is named as a salt.

The assay deals with HeLa. Nature of the assay: percent cells in G1 phase; higher = more G1 arrest. The conditions noted are these: 10 µM; 20 h. As for the experimental part: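 HTS of 79,827 drug-like compounds at 10 uM. HeLa cells in 384-well plates were treated for 20 h, fixed, stained with Vybrant DyeCycle Green and scanned on an Acumen eX3 cytometer to give per-well cell cycle profiles (% cells in each phase). The plate Z' was 0.51. Only hits are listed: G1 hits >4 SD and S hits >5 SD from the mean.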
Turning to `C[C@@H]1C[C@H]2[C@@H]3C[C@H](F)C4=CC(=O)C=C[C@]4(C)[C@@]3(Cl)[C@@H](O)C[C@]2(C)[C@H]1C(=O)COC(=O)C(C)(C)C` [Clocortolone pivalate] (hit class: S-phase inhibitor), the “percent cells in G1 phase” value is 43.2%.

Turning to `CC(=O)C1=C(O)C(=O)N(CC(=O)O)C1c1ccccc1F` (configuration not stated) (hit class: S-phase inhibitor), the “percent cells in G1 phase” value stood at 61.1%.

As for `O=C1c2c(O)ccc(O)c2C(=O)c2c(NCCNCCO)ccc(NCCNCCO)c21` [Mitoxantrone dihydrochloride] (hit class: G1-phase inhibitor), the “percent cells in G1 phase” value amounted to 70%.

With `COc1ccc(C(=O)c2coc3ccc(OC)cc3c2=O)cc1` (hit class: G1-phase inhibitor), the “percent cells in G1 phase” value was found to be 70.5%.

For the compound `COc1[nH]c2ccccc2c1C=NO` (hit class: S-phase inhibitor), the “percent cells in G1 phase” value was 59.4%.

Turning to `Cc1cc(N2CCCCC2)c(F)cc1[N+](=O)[O-]` (hit class: S-phase inhibitor), the “percent cells in G1 phase” value is 44.7%.

On to `COc1ccc(CSc2nncn2N)cc1` (hit class: S-phase inhibitor), for which the “percent cells in G1 phase” value was 61.4%.

Consider `O=C(COc1ccc(Cl)cc1)NC(Cc1c[nH]c2ccccc12)C(=O)O` (configuration not stated) (hit class: G1-phase inhibitor), for which the “percent cells in G1 phase” value amounted to 69%.

On to `COc1c(C)c2c(c(O)c1C/C=C(\C)CCC(=O)O)C(=O)OC2` [Mycophenolic acid] (hit class: S-phase inhibitor), for which the “percent cells in G1 phase” value stood at 39%.

For `CCN(CC)Cc1c(O)ccc2c(=O)c(-c3ccccc3)coc12` (hit class: S-phase inhibitor), the “percent cells in G1 phase” value amounted to 55.9%.

Regarding `Cc1cc([N+](=O)[O-])ccc1NCc1ccc(F)c(F)c1` (hit class: G1-phase inhibitor), the “percent cells in G1 phase” value worked out at 69.8%.

Consider `Nc1ccn([C@H]2CC[C@@H](CO)O2)c(=O)n1` [Zalcitabine] (hit class: S-phase inhibitor), for which the “percent cells in G1 phase” value came to 45.1%.

`Cn1c(SCc2ccccc2)nc2ccccc2c1=O` (hit class: S-phase inhibitor): the “percent cells in G1 phase” value turned out to be 60%.

Turning to `C[C@@H]1CCC[C@H](C)N1NC(=O)c1ccc(Cl)c(S(N)(=O)=O)c1` [Clopamide] (hit class: G1-phase inhibitor), the “percent cells in G1 phase” value worked out at 70.5%.

With `CC[C@@H](C(=O)[C@@H](C)[C@@H](O)[C@H](C)CCc1ccc(C)c(O)c1C(=O)O)[C@H]1O[C@](CC)([C@H]2CC[C@](O)(CC)[C@H](C)O2)C[C@@H]1C` [Lasalocid sodium salt] (hit class: G1-phase inhibitor), the “percent cells in G1 phase” value is 73.9%.

On to `Cc1ccc(-c2cc(-c3ccccc3Cl)[nH]n2)c(O)c1` (hit class: G1-phase inhibitor), for which the “percent cells in G1 phase” value turned out to be 69.2%.

Take `c1ccc2c(c1)Nc1nc3ccccc3nc1O2` (hit class: G1-phase inhibitor): the “percent cells in G1 phase” value was 70.5%.
